In the library only some 1.6% were active in any assay of this set; here they are far more common.
KCNQ2 block: blocks the rat KCNQ2 potassium channel; B-score at 10 µM; AID 2156; 310,000 compounds, 1.1% hits; CHO-K1 KCNQ2, FluxOR thallium flux, 20 min; stronger effect = lower value; O88943;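 active = fluorescence ratio B-score at most minus 3 library SDs, with starting brightness B-score within 2 library SDs, cut at about -5.5 in these data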
Target sequence (O88943 whole entry, looked up): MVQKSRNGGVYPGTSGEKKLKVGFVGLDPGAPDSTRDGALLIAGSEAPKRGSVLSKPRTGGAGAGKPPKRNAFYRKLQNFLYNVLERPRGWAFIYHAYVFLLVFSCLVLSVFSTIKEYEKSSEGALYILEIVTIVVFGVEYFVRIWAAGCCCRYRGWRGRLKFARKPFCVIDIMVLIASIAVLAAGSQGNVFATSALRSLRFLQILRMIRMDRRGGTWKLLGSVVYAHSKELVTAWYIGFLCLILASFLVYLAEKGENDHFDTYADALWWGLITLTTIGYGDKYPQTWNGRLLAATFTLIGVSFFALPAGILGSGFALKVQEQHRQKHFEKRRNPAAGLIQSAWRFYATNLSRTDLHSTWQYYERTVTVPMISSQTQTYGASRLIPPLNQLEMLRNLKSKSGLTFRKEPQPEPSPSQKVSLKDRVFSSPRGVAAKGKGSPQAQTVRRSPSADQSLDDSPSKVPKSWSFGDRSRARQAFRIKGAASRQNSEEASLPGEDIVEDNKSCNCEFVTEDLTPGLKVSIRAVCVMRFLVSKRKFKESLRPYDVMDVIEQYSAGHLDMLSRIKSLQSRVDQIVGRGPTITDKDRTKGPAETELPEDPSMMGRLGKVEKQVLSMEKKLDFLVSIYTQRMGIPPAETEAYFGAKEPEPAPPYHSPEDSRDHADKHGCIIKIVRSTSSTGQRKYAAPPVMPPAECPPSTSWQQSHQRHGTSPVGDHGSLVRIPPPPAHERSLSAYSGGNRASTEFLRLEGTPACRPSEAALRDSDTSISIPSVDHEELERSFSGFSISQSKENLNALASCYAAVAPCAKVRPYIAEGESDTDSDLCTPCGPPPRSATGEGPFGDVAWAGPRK
KCNQ2 enhance: KCNQ2 (rat) channel potentiation | O88943 | CHO-K1 KCNQ2, FluxOR thallium flux fluorescence; stronger effect = higher value | B-score at 10 µM | 310,000 compounds, 0.54% hits;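 active = fluorescence ratio B-score at least 3 SD of library B-scores, with initial fluorescence B-score within 3 of them, cut at about 5.3 in these data; same plate scores as AID 2156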;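 note: B-score of peak minus minimum over baseline fluorescence ratio after K+ and Tl+ stimulus; positive B-score means potentiation of KCNQ2 with more thallium influx and brighter signal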
Of the large screens only hits and unclear results are named; the others gave an inactive call.

N#Cc1ccc(CSc2nnc(COc3ccccc3)n2-c2ccccc2)cc1	KCNQ2 block -5.61
O=c1ccc(N=Nc2ccccc2)ccc1O	KCNQ2 enhance 19.2
N/C(CC(=O)NC1CCCCC1)=N\OCC(=O)Nc1ccc(Cl)c(Cl)c1	none (no result: KCNQ2 enhance)
Cc1ccc(SCc2cc(-c3ccc(Cl)cc3)on2)cc1	none (no result: KCNQ2 enhance)
O=C(O)c1cccc(N/N=C/c2cc(Br)cc(Br)c2O)c1	KCNQ2 enhance 5.8
COc1ccc(N2CCN(S(=O)(=O)c3ccc4c(c3)NC(=O)C(C)S4)CC2)cc1 (centres undefined)	none (no result: KCNQ2 enhance)
CC1(C)CC(=O)c2c(O)cc(OCC(=O)Nc3ccc(CCO)cc3)cc2O1	none
c1ccc(-c2nc(CSc3n[nH]c(-c4cccs4)n3)cs2)cc1	none (no result: KCNQ2 enhance)
CCOC(=O)c1c(-c2ccc(C)o2)csc1NC(=O)COC(=O)c1cccs1	KCNQ2 block -6
CCOC(=O)C1=C(C)NC(SCC(=O)OC)=C(C#N)C1c1ccc(C(=O)OC)cc1 (centres undefined)	none (no result: KCNQ2 enhance)
CCc1ccc(C(=O)COC(=O)c2ccc(Cl)nc2)cc1	none
COc1ccc(-c2csc3nc[nH]c(=O)c23)cc1OC	none
O=C(NCc1cccc(Br)c1)c1cc(-c2ccccc2)nn1CC1CC(c2cccc([N+](=O)[O-])c2)=NO1 (centres undefined)	none (no result: KCNQ2 enhance)
CCOC(=O)C1=C(C)N=c2s/c(=C/c3cccc(OCC(=O)O)c3)c(=O)n2C1c1ccc(F)cc1 (centres undefined)	none
NC(=O)N/N=C/c1coc2ccc3ccccc3c2c1=O	none
Cc1ccc(S(=O)(=O)N2CCC(=O)N(C(COCc3ccc(C(F)(F)F)cc3)Cc3ccccc3)CC2)cc1 (centres undefined)	KCNQ2 block -6.07
COc1ccc([N+](=O)[O-])cc1NC(=O)CSCc1ccc(Br)cc1	KCNQ2 enhance 5.53
C/C=C(\C)C(=O)NCCN1C2=NC[C@H](Cc3ccccc3)N2C[C@H]1Cc1ccc(O)cc1	none
COc1ccc(CCN(Cc2cc3cc(C)c(C)cc3nc2Cl)C(=O)C2CC2)cc1	KCNQ2 block -6.5
CCOc1ccc2nc(/N=C/c3c(C)[nH]n(-c4ccc(C)cc4)c3=O)sc2c1	KCNQ2 enhance 17
Cc1ccc(NC(=O)/C=N/OCC(=O)NCc2ccccc2Cl)cc1	none (no result: KCNQ2 enhance)
OCCC1CN(CC2CCCCC2)CCN1CC1CCCCC1 (centres undefined)	KCNQ2 enhance 6.77
CCCCCCCN1CCC(=O)N([C@H](CO)c2ccccc2)CC1	none
c1ccc(SCCCCNC2CCCC2)cc1	none
Cc1ccc(C(=O)COC(=O)CNS(=O)(=O)c2ccccc2)cc1[N+](=O)[O-]	none
Cc1ccc(/C=N/n2c(-c3cccs3)n[nH]c2=S)cc1	none
N#C/C(=C/c1ccc(N2CCCCC2)o1)c1cccc(F)c1	none (no result: KCNQ2 enhance)
Cc1ccccc1Cn1c(C(=O)OC(C)C)cc2c1ccn2C	none (no result: KCNQ2 enhance)
CCn1c(NCc2cc(Cl)ccc2O)nc2ccccc21	KCNQ2 block -5.62
COc1ccc(NC(=O)C(c2ccccc2)N2CCN(c3ccccn3)CC2)cc1Cl (centres undefined)	KCNQ2 block -6.3
O=C(COc1ccccc1)OC(C(=O)c1ccccc1)c1ccccc1 (centres undefined)	none
Cc1cc(C)cc(OCC(=O)NN2Cc3ccccc3C2=N)c1	none
COc1cc(CC(=O)NCC(C)(C)N2CCOCC2)cc(OC)c1OC	none (no result: KCNQ2 enhance)
Cc1c(N=Cc2cc(Br)cc(Br)c2O)cccc1C(=O)O	KCNQ2 enhance 9.5
O/N=C/c1cn(-c2ccccc2)nc1-c1cccnc1	none (no result: KCNQ2 enhance)
COc1ccc(/C=C2/SC(=S)N(NS(=O)(=O)c3ccc(C)cc3)C2=O)cc1	none
CC(C)c1ccc(/C=C/C(=O)N2CCCCCC2)cc1	none (no result: KCNQ2 enhance)
CCCC(NS(=O)(=O)c1ccc(-c2ccc(=O)[nH]n2)s1)c1cccs1 (centres undefined)	none
CCc1ccccc1NC(=O)C1CCN(S(=O)(=O)c2ccc3c(c2)N(C(C)=O)CCO3)CC1	none (no result: KCNQ2 enhance)
COCCN(C(=O)COC(=O)Cc1coc2cc3c(cc12)CCC3)c1c(N)n(Cc2ccccc2)c(=O)[nH]c1=O	none (no result: KCNQ2 enhance)
O/N=C(/CCc1ccccc1)c1ccc2c(c1)OCCO2	KCNQ2 block -5.92
CCOC(=O)Cc1csc(SCC(=O)N(CC(C)C)c2c(N)n(Cc3ccccc3)c(=O)[nH]c2=O)n1	none
Cc1ccc2nc(C)cc(C(=O)N3CCCC(CO)(Cc4ccccc4C)C3)c2c1 (centres undefined)	none (no result: KCNQ2 enhance)
C/C(Cl)=C\Cn1c(O)c(N=NC(N)=S)c2cc(Br)ccc21	KCNQ2 enhance 9.18
O=C(CSc1ncn[nH]1)N1N=C2/C(=C/c3ccccc3)CCCC2C1c1ccccc1 (centres undefined)	KCNQ2 block -5.74
CCOC(=O)C1=C(C)n2c(s/c(=C/c3cccc([N+](=O)[O-])c3)c2=O)=NC1c1ccc(O)c(OC)c1 (centres undefined)	KCNQ2 block -6.1
O=C(CN1CCCN(S(=O)(=O)c2ccc(Br)cc2)CC1)Nc1ccc2cn[nH]c2c1	none (no result: KCNQ2 enhance)
C/C(=N\NC(=O)c1ccc(N/N=C(\C)c2ccc(O)cc2)cc1)c1ccc(O)cc1	none (no result: KCNQ2 enhance)
CN(c1ccccc1C(=O)Nc1ccccc1-c1ccccc1)S(C)(=O)=O	none (no result: KCNQ2 enhance)
CCC(=O)N=c1ccn(C2=Nc3ccccc3NC2=C(C#N)C#N)cc1	none (no result: KCNQ2 enhance)
Cc1ccc(NC(=O)C(=O)NCCCN2CC(C(=O)O)CC2=O)cc1 (centres undefined)	none
CCN(Cc1ccccc1)C(c1ccc(C)cc1)c1nnnn1C(C)(C)C (centres undefined)	KCNQ2 block -11
COC(=O)C1CN(C(=O)COc2ccc(Cl)cc2C)c2ccccc2O1 (centres undefined)	KCNQ2 block -6.97
CCOc1ccc(S(=O)(=O)N2CCCC(C(=O)Nc3cc(C)cc(C)c3)C2)cc1 (centres undefined)	none (no result: KCNQ2 enhance)
O=C(Nc1c2c(nn1-c1ccc(F)cc1)CS(=O)C2)c1ccc(Br)o1 (centres undefined)	none
O=C(NC1CCCCC1)C(c1ccccc1)N(C(=O)c1csnn1)C1CCCC1 (centres undefined)	none (no result: KCNQ2 enhance)
COc1ccccc1OCC(=O)NCCSCc1cccc(Cl)c1	KCNQ2 block -6.4
CCOc1ccc(N2C(=O)CC(NC3CCN(C(=O)c4ccc(F)cc4)CC3)C2=O)cc1 (centres undefined)	none (no result: KCNQ2 enhance)
Cc1cc(SCc2ccc(Br)cc2)nc(=O)[nH]1	none (no result: KCNQ2 enhance)
Cc1ccc(C)c(NC(=O)c2cc(C)nc3ccccc23)c1	KCNQ2 block -5.9
CCOc1cc(-c2cn(S(=O)(=O)c3cccc4nsnc34)nc2N)cc(OCC)c1OCC	KCNQ2 block -6.32
O=C(c1ccc(F)cc1F)N1CCN(c2n[nH]c(=O)[nH]c2=O)CC1	none
COc1ccc(-c2csc(NC(=S)NC(=O)c3cc4ccccc4o3)n2)cc1Br	none
Cc1ccc(-c2nn(-c3ccccc3)cc2NC(=O)c2ccccc2)cc1	KCNQ2 block -5.71
CC(C)(C)c1ccc(C(=O)NC(=S)Nc2nc3c(s2)CCCC3)cc1	KCNQ2 enhance 8.46
S=c1nc(-c2ccccc2)n(-c2ccccc2)[nH]1	none
COc1ccc(C/C(N)=N/OC(=O)CCc2ccccc2)cc1	none (no result: KCNQ2 enhance)
COc1ccc(NC(=O)c2csc(Cc3ccc(Cl)cc3)n2)cc1	none (no result: KCNQ2 enhance)
CCC(C)(C)N(C(=O)CCC(=O)Nc1cc(C)on1)C(C(=O)NC(C)(C)C)c1ccc(OC)cc1 (centres undefined)	none (no result: KCNQ2 enhance)
